Test results reported in PubChem BioAssay AID434970 (Sanford-Burnham Center for Chemical Genomics, 2010).
In all, about 11,000 compounds went through this assay and about 310 (2.8%) were called active. This is one part of a sample in which actives are shown more often than they occur. No stated cut-off is given here; in the data, active means activity change below about -85%; inactive means the rest.

These compounds were tested on intestinal alkaline phosphatase [Mus musculus] (assay: mouse intestinal phosphatase enzyme activation – biochemical, luminescence, single concentration, confirmation (AID 434970)). Conditions: purified mouse IAP, CDP-Star luminescence, 30 min, at 10 µM; activation factor: measured here: IAP activation factor, stronger effect = higher value; activity change, negative = activation: stronger effect = lower value.

Which activation factor does the source give for `O=C(Nc1cccc(F)c1)N1CCN(C/C=C/c2ccccc2)CC1` here?
Its activation factor is 0.988.

What about the activity change, negative = activation of the same compound?
The activity change, negative = activation was 1.15% (inactive).

How did the activation factor turn out when `COCCCNC(=O)C[C@H]1C[C@H](C(=O)N2CCCCC2)[C@@]2(CCc3ccccc3)c3[nH]c4ccc(Cl)cc4c3CCN2C1=O` was run?
Its activation factor is 1.2.

And the activity change, negative = activation?
Its activity change, negative = activation is -19.7% (inactive).

What does the source list for `CCCCc1ccc(CC(=O)O)cc1`?
activation factor: 0.907; activity change, negative = activation: 9.3% (inactive)

Which results are given for `COc1ccc2cc(C[C@@H]3CC[C@@H](CO)O3)ccc2c1`?
activation factor: 1.04; activity change, negative = activation: -4.15% (inactive)

With `S=C(NCCCc1ccccc1)Nc1ccc(Br)cc1` as the compound, how does the activation factor read?
The activation factor was 1.72.

What about the activity change, negative = activation of the same compound?
Its activity change, negative = activation is -71.9% (inactive).

What does the source list for `COc1ccc(CCNC(=O)NC2CCCCC2)cc1`?
activation factor: 0.976; activity change, negative = activation: 2.4% (inactive)

With `COc1cccc(NC(=O)Nc2cc(Cl)ccc2C)c1` as the compound, how does the activation factor read?
The activation factor was 1.41.

What about the activity change, negative = activation of the same compound?
Its activity change, negative = activation is -40.7% (inactive).

`Cc1cccc(N2O[C@H]3C=CC2CCCC3)n1` was tested. Which activation factor did it give?
Its activation factor is 1.02.

What about the activity change, negative = activation of the same compound?
Its activity change, negative = activation is -2.2% (inactive).

What does the source list for `COc1cc(O)c2c(c1)OC(C)(C)CC2=O`?
activation factor: 1.08; activity change, negative = activation: -7.6% (inactive)

Which results are given for `Cc1ccc(C)c(CN2CCC(CNC(=O)Nc3ccc(Br)cc3F)CC2)c1`?
activation factor: 1.55; activity change, negative = activation: -54.9% (inactive)

How did the activation factor turn out when `Cc1cc(C)cc(NC(=O)Nc2cc(S(=O)(=O)N(C)C)ccc2C)c1` was run?
The activation factor was 3.43.

What about the activity change, negative = activation of the same compound?
Its activity change, negative = activation is -243% (active).

Which activation factor does the source give for `CCN(CC)CCNC(=O)c1ccc(NC(=O)Nc2cccc3ccccc23)cc1` here?
The activation factor was 2.6.

What about the activity change, negative = activation of the same compound?
Its activity change, negative = activation is -160% (active).

Which activation factor does the source give for `CC(C)N(C(=O)[C@H]1C[C@H](CC(=O)NCCCn2ccnc2)C(=O)N2CCc3c([nH]c4cc(CCC(=O)N(C)C)ccc34)[C@]12C)C(C)C` here?
Its activation factor is 0.995.

What about the activity change, negative = activation of the same compound?
The activity change, negative = activation was 0.5% (inactive).

Which results are given for `CC(=O)c1cccc(NC(=O)NC2CC3CCCC(C2)N3CC(C)C)c1` (stereo not drawn)?
activation factor: 1.22; activity change, negative = activation: -21.6% (inactive)

For `COc1cccc(NC(=S)NCCC(c2ccccc2)c2ccccc2)c1`, which activation factor is on record?
The activation factor was 3.53.

What about the activity change, negative = activation of the same compound?
The activity change, negative = activation was -253% (active).

Which results are given for `Cc1cccc(NC(=O)/C(=C\c2ccco2)NC(=O)c2cccs2)c1`?
activation factor: 0.978; activity change, negative = activation: 2.15% (inactive)

Which results are given for `COc1cc(CN(C2CC2)S(=O)(=O)c2ccccc2Br)cc(OC)c1`?
activation factor: 1.07; activity change, negative = activation: -7.4% (inactive)

With `CC1=C(C(N)=O)C(c2cccnc2)n2nc(-c3cccc(Cl)c3)nc2N1` (stereo not drawn) as the compound, how does the activation factor read?
Its activation factor is 0.96.

And the activity change, negative = activation?
Its activity change, negative = activation is 4% (inactive).

For `Cc1cc(C)cc(NC2=NC3(CCCCC3)N=C(N)N2)c1`, which activation factor is on record?
Its activation factor is 3.22.

What about the activity change, negative = activation of the same compound?
Its activity change, negative = activation is -222% (active).

For `O=C(CNC1CCCCCC1)Nc1ccccc1N1CCCCC1`, which activation factor is on record?
Its activation factor is 1.04.

And the activity change, negative = activation?
The activity change, negative = activation was -3.7% (inactive).

Which results are given for `Cc1ccc(S(=O)(=O)N(C)C)cc1NC(=S)NC(C)CCCC(C)C` (stereo not drawn)?
activation factor: 1.26; activity change, negative = activation: -26.2% (inactive)

With `CCCc1c(NC(=O)Nc2ccc(F)cc2)cnn1-c1ccc(Cl)cc1` as the compound, how does the activation factor read?
Its activation factor is 2.42.

What about the activity change, negative = activation of the same compound?
Its activity change, negative = activation is -142% (active).

What does the source list for `CCOC(=O)C1=CN(Cc2ccco2)S(=O)(=O)N(CC)C1c1ccc(C(F)(F)F)cc1` (stereo not drawn)?
activation factor: 0.893; activity change, negative = activation: 10.7% (inactive)

`O=C(Nc1ccccc1Cl)C1CCN(Cc2cnn(-c3ccccc3)c2-n2cccc2)CC1` was tested. Which activation factor did it give?
Its activation factor is 1.02.

And the activity change, negative = activation?
The activity change, negative = activation was -1.6% (inactive).
